Source: PubChem BioAssay (EPA / NIEHS)
Inconclusive results are not listed. The source made the active and inactive calls. The calls were made as follows: active = hit-call score of the fitted dose curve at least 0.9, where 1 is the maximum; inconclusive = response in the unintended direction; inactive = score below 0.9.

Biological target: Nucleoli Translocation, AR (gene 367) (UniProt P10275)
Test: UPITT_HCI_U2OS_AR_TIF2_Nucleoli_Agonist: University of Pittsburgh U2OS Androgen Receptor-Transcriptional Intermediary Factor 2 (AR-TIF2) Agonism High Content Imaging Assay for Nucleoli Translocation (AID 2283998)
Description: UPITT_AR_TIF2_PPIB is a cell-based, high-content imaging assay that uses U2OS, a human osteosarcoma cell line, expressing a human androgen receptor fused to red fluorescent protein and the coactivator TIF2 fused to green fluorescent protein. UPITT_HCI_U2OS_AR_TIF2_Nucleoli_Agonist is one of four assay components measured from the UPITT_AR_TIF2_PPIB assay. It is designed to make measurements of red fluorescence localized in the nucleolar region of the cell nucleus as detected with high-content fluorescent imaging.Data from the assay component UPITT_HCI_U2OS_AR_TIF2_Nucleoli_Agonist was analyzed into 1 assay endpoint. This assay endpoint, UPITT_HCI_U2OS_AR_TIF2_Nucleoli_Agonist, was analyzed in the positive analysis fitting direction relative to DMSO as the baseline of activity. Using a type of binding reporter, measures of receptor for gain-of-signal activity can be used to understand the binding at the pathway-level as it relates to the gene AR.
Daughter plates containing 2 uL of 10 mM compounds in DMSO were prepared and replicated from the 384-well Library of Pharmacologically Active Compounds (LOPAC) master plates using the Bravo outfitted with a 384-well transfer head. Aluminum adhesive plate seals were applied with an Abgene Seal-IT 100 (Rochester, NY) plate sealer, and the plates were stored at -20 C in a Matrical MatriMinistore (Spokane, WA) automated compound storage and retrieval system. For screening, LOPAC daughter plates were withdrawn from -20C storage, thawed to ambient temperature, centrifuged 1-2 min at 50 g, and the plate seals were removed before the transfer of 98 uL of serum-free tissue culture medium (SFM) into wells using the BioTek Microflo liquid handler (BioTek, Winooski, VT) to generate a 200 uM intermediate stock concentration of library compounds (2.0% DMSO). The diluted compounds were mixed by repeated aspiration and dispensation using a 384-well P30 dispensing head on the Evolution P3 (EP3) liquid handling platform (PerkinElmer, Waltham, MA) and then 5 uL of diluted compounds was transferred to the wells of assay plates. In the LOPAC screen, compounds were individually tested at a final concentration of 20 uM (0.2% DMSO). After the diluted compounds had been transferred from the daughter plates to the primary HCS assay plates, aluminum adhesive plate seals were applied and the diluted daughter plates were stored frozen at -20C. To confirm active compounds identified in the primary screen, we withdrew the LOPAC daughter plates containing the 200 uM intermediate concentration of library compounds (2.0% DMSO) from -20C storage, thawed them to ambient temperature, centrifuged them for 1-2 min at 50 g, and removed the plate seals. A work list was generated to direct the Multiprobe Janus liquid handling platform (PerkinElmer) to cherry pick 75 uL from the wells of the diluted daughter plates that were flagged active in the primary screen and to reformat these into a 384-well plate hit confirmation daughter plate. Five microliters of primary HCS active compounds was then transferred into triplicate wells of assay plates using a 384-well P30 dispensing head on the Evolution P3 (EP3) liquid handling platform (PerkinElmer). […] Daughter plates containing 2 uL of the serially diluted compounds in DMSO were prepared and replicated from the 384-well serial dilution master plates using the Bravo outfitted with a 384-well transfer head. Aluminum adhesive plate seals were applied and plates were stored at -20C. For testing in the bioassays, daughter plates were withdrawn from -20C storage, thawed to ambient temperature, centrifuged for 1-2 min at 50 g, and the plate seals were removed before the transfer of 38 uL of SFM into wells using the BioTek Microflo liquid handler (BioTek) to generate an intermediate stock concentration of library compounds ranging from 1.95 to 500 uM (5.0% DMSO). […]

Sequence of Nucleoli Translocation, AR (gene 367) (P10275 whole entry, looked up): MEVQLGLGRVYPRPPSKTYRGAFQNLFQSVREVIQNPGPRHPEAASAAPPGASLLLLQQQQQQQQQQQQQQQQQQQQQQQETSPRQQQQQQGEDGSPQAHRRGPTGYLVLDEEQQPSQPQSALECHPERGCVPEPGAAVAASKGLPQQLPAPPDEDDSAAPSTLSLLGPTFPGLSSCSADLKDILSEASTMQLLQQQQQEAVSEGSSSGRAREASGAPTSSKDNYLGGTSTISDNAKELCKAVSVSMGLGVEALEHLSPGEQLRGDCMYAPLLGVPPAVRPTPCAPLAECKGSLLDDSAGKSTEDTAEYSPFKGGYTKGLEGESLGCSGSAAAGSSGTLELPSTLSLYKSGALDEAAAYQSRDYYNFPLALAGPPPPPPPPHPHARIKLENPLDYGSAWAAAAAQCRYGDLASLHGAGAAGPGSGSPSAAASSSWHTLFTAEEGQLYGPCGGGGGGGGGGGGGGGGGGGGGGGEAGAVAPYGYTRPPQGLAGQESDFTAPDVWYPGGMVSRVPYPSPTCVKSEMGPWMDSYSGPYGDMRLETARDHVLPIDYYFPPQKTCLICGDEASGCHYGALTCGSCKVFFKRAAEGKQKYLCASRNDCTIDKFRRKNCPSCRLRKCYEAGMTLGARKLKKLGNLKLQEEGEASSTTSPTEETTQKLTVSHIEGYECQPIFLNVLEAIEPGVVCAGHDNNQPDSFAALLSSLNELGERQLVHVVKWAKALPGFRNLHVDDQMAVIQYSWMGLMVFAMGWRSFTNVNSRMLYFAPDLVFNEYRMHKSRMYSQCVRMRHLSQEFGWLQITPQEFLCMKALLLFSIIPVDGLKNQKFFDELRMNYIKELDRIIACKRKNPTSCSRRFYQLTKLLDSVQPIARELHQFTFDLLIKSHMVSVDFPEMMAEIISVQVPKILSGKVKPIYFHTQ

Q: For `Cc1ccc2ccccc2c1C`, which outcome is on record?
A: The outcome was “inactive”.

Q: With `CC(C)c1cccc(C(C)C)c1O` as the compound, how does the outcome read?
A: The outcome was “inactive”.

Q: How did the outcome turn out when `O=c1[nH]c(=O)[nH]c(=O)[nH]1` was run?
A: Its outcome is “inactive”.

Q: For `CCC(=O)C(CC(C)N(C)C)(c1ccccc1)c1ccccc1` (configuration not stated), which outcome is on record?
A: The outcome was “inactive”.

Q: Which outcome does the source give for `CC12CC1(C)C(=O)N(c1cc(Cl)cc(Cl)c1)C2=O` (configuration not stated) here?
A: The outcome was “inactive”.

Q: `Clc1ccc(COC(Cn2ccnc2)c2ccc(Cl)cc2Cl)cc1` (configuration not stated) was tested. Which AC50 did it give?
A: Its AC50 is 50 µM (active).

Q: Which outcome does the source give for `Cc1ccccc1C(=O)Nc1cccc(OC(C)C)c1` here?
A: The outcome was “inactive”.

Q: How did the outcome turn out when `CCOP(=S)(OCC)Oc1nc(Cl)c(Cl)cc1Cl` was run?
A: The outcome was “inactive”.

Q: How did the AC50 turn out when `O=C1C2(Cl)C3(Cl)C4(Cl)C(Cl)(Cl)C5(Cl)C3(Cl)C1(Cl)C5(Cl)C24Cl` (configuration not stated) was run?
A: Its AC50 is 12.7 µM (active).

Q: With `CC(C)(c1ccc(OCC2CO2)cc1)c1ccc(OCC2CO2)cc1` (configuration not stated) as the compound, how does the outcome read?
A: The outcome was “inactive”.

Q: With `COP(=O)(OC)O/C(=C\Cl)c1cc(Cl)c(Cl)cc1Cl` as the compound, how does the outcome read?
A: The outcome was “inactive”.

Q: `CC(=O)[O][Hg][c]1ccccc1` was tested. Which outcome did it give?
A: Its outcome is “inactive”.

Q: `COP(=S)(OC)Oc1ccc(Sc2ccc(OP(=S)(OC)OC)cc2)cc1` was tested. Which outcome did it give?
A: Its outcome is “inactive”.

Q: For `C=CC(=O)OCCCCCC(C)C`, which outcome is on record?
A: Its outcome is “inactive”.

Q: `C[C@H]1CCCC(=O)CCC/C=C/c2cc(O)cc(O)c2C(=O)O1` was tested. Which AC50 did it give?
A: The AC50 was 80.6 µM (active).

Q: With `CCSC(C)CC1CC(=O)C(C(CC)=NOC/C=C/Cl)=C(O)C1` (configuration not stated) as the compound, how does the outcome read?
A: Its outcome is “inactive”.

Q: With `C[C@H]1O[C@@H](O[C@H]2[C@@H](O)C[C@H](O[C@H]3[C@@H](O)C[C@H](O[C@H]4CC[C@@]5(C)[C@H](CC[C@@H]6[C@@H]5CC[C@]5(C)[C@@H](C7=CC(=O)OC7)CC[C@]65O)C4)O[C@@H]3C)O[C@@H]2C)C[C@H](O)[C@@H]1O` as the compound, how does the outcome read?
A: Its outcome is “inactive”.

Q: Which outcome does the source give for `COP(=S)(OC)Oc1cc(Cl)c(Cl)cc1Cl` here?
A: The outcome was “inactive”.

Q: With `Cl/C=C\C[N+]12CN3CN(CN(C3)C1)C2` as the compound, how does the outcome read?
A: Its outcome is “inactive”.

Q: `CN(CCCC(=O)c1cccnc1)N=O` was tested. Which outcome did it give?
A: Its outcome is “inactive”.

Q: How did the outcome turn out when `COP(=O)(OC)OC` was run?
A: Its outcome is “inactive”.

Q: How did the outcome turn out when `c1cc[c]([Hg][c]2ccccc2)cc1` was run?
A: Its outcome is “inactive”.
